This passage reports inhibition results from PubChem BioAssay.

Structures are written as SMILES. A number with no mark means an inactive call. No rule for the calls is given here.

For the experiment, the target named is Pantothenate synthetase (Mycobacterium tuberculosis (strain ATCC 25618 / H37Rv)) (UniProt P9WIL5). Briefly: Recombinant Mtb pantothenate synthetase (PanC) inhibitors, coupled enzyme, confirmatory (AID 375).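 Also: 0% = full reaction with vehicle and 100% = no enzyme background.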 The settings on record: coupled enzyme assay; at 10 µM, stronger effect = higher value.
Pantothenate synthetase (Mycobacterium tuberculosis (strain ATCC 25618 / H37Rv)), sequence (P9WIL5 whole entry, looked up): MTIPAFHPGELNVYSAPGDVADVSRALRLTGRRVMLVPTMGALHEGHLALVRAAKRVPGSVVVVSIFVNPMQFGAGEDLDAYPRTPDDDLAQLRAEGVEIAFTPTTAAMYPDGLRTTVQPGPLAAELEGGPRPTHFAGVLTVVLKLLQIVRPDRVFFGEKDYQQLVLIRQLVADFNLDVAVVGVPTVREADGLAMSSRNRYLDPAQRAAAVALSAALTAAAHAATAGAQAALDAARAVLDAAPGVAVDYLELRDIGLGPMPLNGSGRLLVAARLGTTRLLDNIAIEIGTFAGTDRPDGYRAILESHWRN
Regarding `CCc1ccccc1NC(=O)CSc1nc2n[nH]c(C)c2c(=N)n1-c1ccc(OC)cc1`, the inhibition was 0%.
As for `COc1ccccc1CNC(=O)Nc1cccs1`, the figure is 0%; as for `CCOC(=O)CSc1nnc2n1C(C)(C)Cc1ccccc1-2`, 3%.
As to `Clc1ccc(Cn2ncc3c(NCc4cccnc4)ncnc32)cc1`, the inhibition is 0%.
As for `C=CCSC1=C(C#N)C(c2ccccc2C)CC(=O)N1` (centres undefined), the figure is 0%.
As for `O=C(NCCCN1CCN(CCCNC(=O)c2ccc(F)cc2)CC1)c1ccc(F)cc1`, the figure is 0%; as for `CCOC(=O)C1=C(CC)Nc2ccccc2N=C1NC(=O)Nc1ccccc1OC`, 2%; as for `O=C(COc1ccc(S(=O)(=O)NC2CCCCC2)cc1Cl)NCC1CCCO1` (centres undefined), 0%.
The value for `O=c1c2ccccc2c(C=Nc2ccc(Cl)cn2)c(O)n1-c1cc(Cl)ccc1N1CCOCC1` was 4%.
On to `CCCCN(C)C(=O)c1ccc(CS(=O)(=O)c2ccccc2C)o1`, for which the inhibition was 2%.
As for `COc1cc(-c2nc(-c3cccc(C(F)(F)F)c3)no2)cc(OC)c1OC`, the figure is 0%; as for `Cc1nc(SCc2ccc(Br)cc2)[nH]c(=O)c1C`, 0%.
As for `O=C(N1CCCCCC1)N1CCN(C(=O)N2CCOCC2)CC1`, the inhibition was 0%.
The value for `COc1ccc2nc(C)cc(N3CCOCC3)c2c1` was 0%; that for `CCOC(=O)c1c(C)oc2c1c1c(c3ccccc32)OCN(Cc2cccnc2)C1` was 6%.
The value for `Cc1nn(C(=O)c2ccc3c(c2)OCO3)c(N)c1-c1ccccc1` was 0%; that for `CCOc1ccc(C(C)=O)cc1COc1ccc(-n2cnnn2)cc1` was 13%.
As for `O=C1OC2(c3ccccc3)C3CCCC2C13`, the figure is 3%; as for `CCCC(=O)Nc1nc2ccc(S(N)(=O)=O)cc2s1`, 0%.
Consider `CS(=O)(=O)Nc1ccc(C(=O)NCCc2ccccc2)cc1`, for which the inhibition is 0%.
The value for `Cc1nc2cc(N3CCCCC3)c(NC(=O)c3cccnc3)cc2c(=O)n1Cc1ccccc1` was 1%.
As for `Cc1ccc(NCc2nnc(SCC(=O)N3CCCCC3)n2CC2CCCO2)c(C)c1` (centres undefined), the figure is 3%; as for `O=C(C1CCN(S(=O)(=O)c2cccc3cccnc23)CC1)N1CCN(C2CCCCC2)CC1`, 0%; as for `O=C(/C=C/N1CCOCC1)c1ccc(-c2ccccc2)cc1`, 4%.
Regarding `Cn1c(-c2ccc(F)cc2)cnc1NCc1ccccc1`, the inhibition was 0%.
As for `COc1ccccc1C(=O)Nc1ccc(S(=O)(=O)N2CCCC2)cc1`, the figure is 4%; as for `COC(=O)c1sc(N)c(C(=O)OC)c1CSc1nc2sc3c(c2c(=O)n1C)CCC3`, 0%.
The value for `Cc1[nH]c(C(=O)N2CCCCC2)c(C)c1C(=O)NC1CCCCC1` was 4%; that for `Cn1c(=O)cc(OCC(=O)NCCCN2CCN(c3cccc(Cl)c3)CC2)c2ccccc21` was 0%; that for `O=C(COC(=O)Cc1cccc(C(F)(F)F)c1)NCC1CCCO1` (centres undefined) was 3%.
As for `Cc1cccc(NC(=O)COc2ccc(Br)cc2)n1`, the figure is 0%.
Take `Cc1cccc(N(C)C(=S)Oc2ccc3ccccc3c2)c1`: the inhibition was 7%.
As for `Cc1ccc(NC(=O)CSc2nnc(Cc3cccn3C)n2-c2ccc(F)cc2)cc1`, the figure is 6%; as for `O=C(CP(=O)(CO)CO)c1ccc(Cl)cc1`, 0%; as for `O=C(NC1CCCCC1)c1cc2nc(-c3ccco3)cc(C(F)(F)F)n2n1`, 0%.
Take `O=c1c2cc(Cl)ccc2[nH]c(=S)n1Cc1ccco1`: the inhibition was 8%.
Regarding `CCc1noc(C)c1C(=O)NCCc1ccc(OC)c(OC)c1`, the inhibition was 3%.
`O=C(NCCCN1CCN(Cc2ccccc2)CC1)C1CCN(c2nnc(-n3cccc3)s2)CC1`: the inhibition is 0%.
As for `CCCn1cc(SCC(=O)NCc2ccco2)c2ccccc21`, the inhibition was 3%.

For orientation: inhibition means the change of the read-out against control, counted positive when it falls.
